# Screening data (PubChem)
# Rows were chosen to be rich in hits. Some 18% of all compounds tested hit in one or more screens of this group.
# VDR inhibitor = Inhibitors of the vitamin D receptor (VDR): qHTS; Potency, µM, for inactives: max response, negative = inhibition, hits mostly inhibitors; Vitamin D3 receptor (Homo sapiens), P11473; actives 0.93% (n = 400,000); VDR-SRC2-3 peptide fluorescence polarization, 2 h
#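 Inhibition of the VDR/SRC2-3 peptide interaction is quantified by fluorescence polarization. Compounds (23 nl, pintool) incubate with the reagents for 2 hours at ambient room temperature.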
# TDP1 block = qHTS Assay for Inhibitors of Tyrosyl-DNA Phosphodiesterase (TDP1) | actives 0.28% (n = 350,000) | Potency, µM (doses to about 130 µM), inactives show at the highest dose activity change, negative = inhibition, hits mostly inhibitors | Tyrosyl-DNA phosphodiesterase 1 (Homo sapiens), Q9NUW8 | AID 485290, 2010 | recombinant TDP1, AlphaScreen DNA substrate cleavage; also: nearly all actives have a fitted effect of over 40% in size
#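 Compounds were preincubated with Tdp1 (1 nM final) for 15 min at room temperature before substrate (15 nM final) started a 5 min reaction; beads (10 ug/ml final) were then added for 10 min before AlphaScreen detection.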
# PLK1 PBD block = qHTS for Inhibitors of PLK1-PDB (polo-like kinase 1 - polo-box domain): Primary Screen. Serine/threonine-protein kinase PLK1 (Homo sapiens), P53350. actives 2.8% (n = 360,000). AID 720504, 2013. Potency, µM, without a hit: max response, negative = inhibition, hits mostly inhibitors. Plk1 PBD binding of FITC phosphopeptide, fluorescence polarization; also: series mostly up to about 57 µM; nearly all actives have a fitted effect of over 65% in size
# Target sequence (P53350 whole entry, looked up, the tested form may be a part): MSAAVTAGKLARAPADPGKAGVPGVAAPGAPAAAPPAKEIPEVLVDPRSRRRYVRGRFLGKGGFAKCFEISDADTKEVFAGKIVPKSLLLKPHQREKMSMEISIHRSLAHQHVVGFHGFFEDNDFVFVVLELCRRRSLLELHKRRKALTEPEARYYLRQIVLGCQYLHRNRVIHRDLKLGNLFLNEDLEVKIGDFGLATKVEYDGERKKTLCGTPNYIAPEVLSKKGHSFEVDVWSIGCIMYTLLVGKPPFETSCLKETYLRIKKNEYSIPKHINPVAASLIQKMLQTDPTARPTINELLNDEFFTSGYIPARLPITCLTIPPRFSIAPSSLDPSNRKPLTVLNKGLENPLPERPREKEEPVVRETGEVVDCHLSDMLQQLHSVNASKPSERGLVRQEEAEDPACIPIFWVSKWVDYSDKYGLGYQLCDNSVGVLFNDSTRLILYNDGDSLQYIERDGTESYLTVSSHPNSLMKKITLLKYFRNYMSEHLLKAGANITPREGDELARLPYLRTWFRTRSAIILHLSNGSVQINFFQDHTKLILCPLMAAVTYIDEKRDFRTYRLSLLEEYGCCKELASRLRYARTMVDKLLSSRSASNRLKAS
# GCN5L2 inh = qHTS Assay for Inhibitors of GCN5L2. Histone acetyltransferase KAT2A (Homo sapiens), Q92830. GCN5L2 HAT assay, ThioGlo1 CoA-SH fluorescence. Potency, µM (series often up to 58.9 µM), without a hit: top-dose activity change, negative = inhibition, most hits filed as inhibitors. actives 0.21% (n = 390,000). AID 504327, 2011
#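 qHTS, 1536-well. 20nM enzyme, pH 7.5 HEPES/EDTA/Tween-20 buffer; 15 min compound preinc., RT. Start: 75uM H3(1-25), 70uM AcCoA, 50uM ThioGlo1. Read Ex340/Em540 at t=0 (autofluorescence flag) and t=20 min.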
# DT40 TDP1 no CPT = qHTS for Inhibitors of human tyrosyl-DNA phosphodiesterase 1 (TDP1): qHTS in cells in absence of CPT; AID 686978, 2013; actives 15% (n = 420,000); Potency, µM (doses to about 46.2 µM), for inactives: top-dose activity change, negative = growth inhibition, most hits filed as inhibitors; DT40 Tdp1-/- hTDP1 cells, no CPT, ATP luminescence, 48 h; also: nearly all actives have a fitted effect of over 55% in size
#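 Seeded 400 DT40-hTDP1 cells/well (vehicle DMSO, no 20 nM CPT); pinned compounds; ≥48 hr at 37 °C; CellTiter-Glo luminescence as viability measure.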
# DT40 TDP1 CPT = qHTS for Inhibitors of human tyrosyl-DNA phosphodiesterase 1 (TDP1): qHTS in cells in presence of CPT. chicken DT40 Tdp1-/-;hTDP1 cells + 20 nM CPT, ATP luminescence, 48 h. Potency, µM (highest dose often 46.2 µM), without a hit: top-dose activity change, negative = growth inhibition, usual class: inhibitors. actives 12% (n = 420,000); also: nearly all actives have a fitted effect of over 55% in size
#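 Chicken DT40 Tdp1-/- cells stably complemented with human TDP1 were seeded at 400 cells/well in medium containing 20 nM camptothecin, exposed to pin-transferred compounds, and grown at 37 °C for at least 48 hr. Viability was read as ATP luminescence.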
# * hit, by the source's call; ? = inconclusive; · = no result given; [ ] = dose if it differs, or a comment. Calls follow the shape of the dose curve; as a rule, active = well fitted curve in the direction sought with a large enough effect; inconclusive = small, poorly fitted or top-dose-only effect, or another doubt; inactive = no such curve, though single readings can be large; an effect the other way counts as inactive or inconclusive. % is scaled to controls: 0 for no effect and ±100 for the full control effect; potency is read from the fitted curve at half-maximal effect.
SMILES,VDR inhibitor,TDP1 block,PLK1 PBD block,GCN5L2 inh,DT40 TDP1 no CPT,DT40 TDP1 CPT
COc1ccc(C(=O)/C=C/c2ccc(OC)c(Cn3nnc4ccccc43)c2)cc1,-15%,3%,-13%,-6%,21µM*,18µM*
Cc1csc(=O)n1CCC(=O)OCC(=O)c1c(N)n(C)c(=O)n(C)c1=O,-8%,1%,-1%,-3%,1%,-15%
Cc1ccc(C(=O)NCCN2CCOCC2)cc1,2%,0%,4%,1%,7%,-1%
COc1ccc(C(=O)N2CCC3(CCCN(C(=O)Nc4cccc(F)c4)C3)CC2)cc1,-8%,·,·,5%,-16%,10%
COc1cc(-c2cc(C(=O)Nc3ccc(S(=O)(=O)Nc4ncccn4)cc3)c3ccccc3n2)cc(OC)c1OC,?,1%,27µM*,-20%,?,?
COc1ccc(-n2c(C)cc(-c3csc(N)n3)c2C)cc1,20%,5%,-6%,-6%,?,?
COc1cccc(OC)c1C(=O)NCC12CC3CC(C1)CC(CNC(=O)c1c(OC)cccc1OC)(C3)C2,-5%,·,3%,3%,18%,-7%
COc1ccc(/C=C/C(=O)c2ccc3ccccc3c2O)cc1CN1CCOCC1,-28%,8%,-5%,-10%,18µM*,?
O=C(O)CN1C(=O)/C(=C\c2ccccc2OCc2ccccc2)SC1=S,·,·,?,·,7%,-4%
O=C(O)Cn1c(-c2ccccc2)cc2ccccc21,-20%,2%,-1%,-11%,2%,3%
COc1ccc(/C=N/NC(=S)NCCc2ccccc2)cc1,-19%,·,-9%,?,26µM*,18µM*
O=C(c1cccc(F)c1)N1CCN(C(=O)c2cc3nc(-c4ccco4)cc(C(F)(F)F)n3n2)CC1,-20%,3%[0.0935 µM],-10%,-4%,15µM*,-24%
CCOC(=O)CC(NC(=O)c1cc2cccc(OC)c2oc1=O)c1ccc(OC)cc1 (stereo not given),-10%,·,-7%,-3%,?,-2%
CCOC(=O)C1(Cc2ccccc2)CCCN(Cc2ccncc2)C1 (stereo not given),?,-3%,-4%,19%,?,?
CC(C)(C)NC(=O)C(c1ccncc1)n1c(=O)c(-c2ccco2)nc2ccccc21 (stereo not given),·,·,-12%,·,-7%,6%
CC(C)(C)OC(=O)N(Cc1ccccc1)Cc1cccc(OCc2cccc(NC(=O)C3CC3)c2)c1,-18%,·,-19%,·,?,?
CCN1CCN(c2nnc(-n3cccc3C(=O)NCc3ccccc3OC)s2)CC1,8%,0%,·,-2%,?,16µM*
O=C(NCCc1ccncc1)C12CC3CC(CC(C3)C1)C2,8%,3%,-7%,0%,?,?
O=C(C#Cc1ccccc1)Nc1cccc(F)c1,-14%,-5%,-5%,-21%,5.8µM*,4.1µM*
CCN(CC)C(=O)c1ccc2c(c1)N(Cc1ccc(C(F)(F)F)cc1)C(=O)c1ccccc1S2,?,7%,·,-28%,18µM*,16µM*
COc1ccccc1CNC(=O)C(C)Sc1ccc(C)cc1 (stereo not given),-24%,0%,21µM*,-1%,26µM*,-3%
COc1ccc(NC(=O)CN2CCCN(Cc3ccc(Cl)cc3)S2(=O)=O)cc1Cl,3%,0%,·,-15%,10µM*,12µM*
O=C(NCC(c1ccco1)N1CCc2ccccc2C1)C(=O)Nc1ccc(F)cc1F (stereo not given),-6%,1%,-3%,-12%,21µM*,18µM*
